# Data as given in ChEMBL document CHEMBL3988442, “University of Dundee, Small-Polar-MMV Screening Library” (2021).
# Hit rate of the full screen: of about 69,000 compounds, about 1,000 (1.4%) showed an effect of 50% or more. The sample as a whole holds a higher share of strong results than the screen did.
# System: Leishmania donovani
# Assay: Leishmania intramacrophage assay
# Assay type: functional, organism-based
# Design: scale not given: in the data most compounds retested in dose-response had high values
smiles,measurement,setting,value
COCCN(Cc1ccccc1)Cc1nc(-c2ccsc2)no1,Percent Effect,"30.3 µM, […]",22.89%
Cc1cc(C2CCC2)nc(NCC(C)(C)N2CCCC2)n1,Percent Effect,"30.3 µM, […]",9.291%
CCN1CCN(C(C)(C)CNc2nc(C)cc(C3CCC3)n2)CC1,Percent Effect,"30.3 µM, […]",54.39%
Cc1cc(C2CCC2)nc(NCC(C)(C)N2CCOCC2)n1,Percent Effect,"30.3 µM, […]",23.38%
CCc1nc(C)c([C@H]2CN(C)C[C@@H]2C(=O)NCCc2cnccn2)[nH]1,Percent Effect,"30 µM, 30.03 µM",23.64%
CCNC(=O)NC(=O)CN1CCOC(c2ccccc2Cl)C1 (configuration not stated),Percent Effect,"30.3 µM, […]",7.788%
CN(C)CCNc1cc(-c2ncccn2)c2cc[nH]c2n1,Percent Effect,"30.3 µM, […]",4.01%
COc1ccc2c(c1OC)Cc1c-2nc(N)c(C#N)c1C1CCOC1 (configuration not stated),Percent Effect,"30.3 µM, […]",11.41%
N#Cc1c(N)nc2c(c1C1CCOC1)CCc1cc(O)ccc1-2 (configuration not stated),Percent Effect,"30.3 µM, […]",-89.94%
COc1ccc2c(c1)Cc1c-2nc(N)c(C#N)c1C1CCOC1 (configuration not stated),Percent Effect,"30.3 µM, […]",63.86%
Cc1nn(C)c(N(C)C)c1CNCc1cccc(OCCN(C)C)c1,Percent Effect,"30 µM, 30.03 µM",-13.13%
COc1ccccc1CN(C)C(=O)CN1CC(n2nc(C)cc2C)C1,Percent Effect,"30.3 µM, […]",72.41%
Cc1cc(C)n(C2CN(CC(=O)N(C)Cc3ccco3)C2)n1,Percent Effect,"30.3 µM, […]",-0.4731%
COc1cccc(CN(C)C(=O)CN2CC(n3nc(C)cc3C)C2)c1,Percent Effect,"30 µM, 30.03 µM",4.207%
CC(=O)N1CCC(N2CC[C@H](c3nc4cc(C)ccc4o3)C2)CC1,Percent Effect,"30.3 µM, […]",22.67%
CCn1nc(C)c2ncnc(NCC(=O)N3CCOCC3)c21,Percent Effect,"30 µM, 30.03 µM",13.04%
CCN(CC)C(=O)Cn1ccc2cc(NC(=O)NC3CC3)ccc21,Percent Effect,30 µM,18.91%
O=C(O)C(F)(F)F.O=C1CC[C@H]2[C@H](CCN2c2ncccn2)N1c1ccccc1,Percent Effect,"30.3 µM, […]",50.79%
Cc1cnc(C(=O)N2CC[C@H]3[C@@H]2CCC(=O)N3c2cccnc2)cn1.O=C(O)C(F)(F)F,Percent Effect,"30.3 µM, […]",26.72%
O=C(O)C(F)(F)F.O=C1CC[C@H]2[C@H](CCN2c2ncc(F)cn2)N1c1ccccc1,Percent Effect,"30.3 µM, […]",36.83%
O=C(c1cscn1)N1CC[C@H]2[C@@H]1CCC(=O)N2c1ccccc1,Percent Effect,"30.3 µM, […]",4.628%
Cc1ccc(C(=O)N2CC[C@H]3[C@@H]2CCC(=O)N3c2cccnc2)o1.O=C(O)C(F)(F)F,Percent Effect,"30.3 µM, […]",56.88%
Cc1ccoc1C(=O)N1CC[C@H]2[C@@H]1CCC(=O)N2c1cccnc1.O=C(O)C(F)(F)F,Percent Effect,"30.3 µM, […]",3.255%
Cc1cnc(N2CC[C@H]3[C@@H]2CCC(=O)N3c2ccccc2)nc1.O=C(O)C(F)(F)F,Percent Effect,"30.3 µM, […]",39.44%
O=C(c1cnccn1)N1CC[C@H]2[C@@H]1CCC(=O)N2c1cccnc1,Percent Effect,"30.3 µM, […]",69.01%
O=C(c1cccs1)N1CC[C@H]2[C@@H]1CCC(=O)N2c1cccnc1,Percent Effect,"30.3 µM, […]",-14.6%
CCc1cc(NCCc2cnccn2)n2nc(C)c(C)c2n1,Percent Effect,"30.3 µM, […]",3.819%
CNC(=O)[C@H]1CCS(=O)(=O)[C@@H]2CN(Cc3ccc(OC)cc3)C[C@H]12,Percent Effect,"30 µM, 30.03 µM",7.266%
Cc1cccc(C(=O)N2CCCCC2c2nc3cc(F)ccc3[nH]2)n1 (configuration not stated),Percent Effect,"30.3 µM, […]",32.48%
Cc1noc([C@@H]2CC[C@@H]3[C@@H](CCN3c3nnc(C)s3)O2)n1.O=C(O)C(F)(F)F,Percent Effect,"30.3 µM, […]",50.59%
Cc1noc([C@H]2C[C@@H]3CCN(c4nnc(C)s4)C[C@H]3O2)n1.O=C(O)C(F)(F)F,Percent Effect,"30.3 µM, […]",7.673%
Cc1noc([C@@H]2C[C@@H]3CCN(c4nnc(C)s4)C[C@H]3O2)n1.O=C(O)C(F)(F)F,Percent Effect,"30.3 µM, […]",45.73%
O=C(NCCc1nnc2n1CCC2)NCC1(c2ccccc2F)CC1,Percent Effect,"30.3 µM, […]",6.319%
CC(C)NC(=O)C[C@@H]1CCNC[C@@H]1Cc1cc(-c2ccccc2)on1,Percent Effect,"30.3 µM, […]",-4.938%
O=C(NCC1CC2(CO1)CN(c1ncccn1)C2)C1CCC1 (configuration not stated),Percent Effect,"30.3 µM, […]",1.586%
CCOC(=O)N1CCC(NC(=O)Nc2cccnc2OCC)CC1,Percent Effect,30 µM,21.62%
COCCNC(=O)c1cc(-c2ccc3c(c2)CCO3)n[nH]1,Percent Effect,"30.3 µM, […]",-2.658%
O=C(Nc1ccccc1)C1CN(CC2CCOCC2)CC12CCOCC2.O=C(O)C(F)(F)F (configuration not stated),Percent Effect,"30.3 µM, […]",6.071%
O=C(Nc1ccccc1)C1CN(CC2CC2)CC12CCOCC2.O=C(O)C(F)(F)F (configuration not stated),Percent Effect,"30 µM, 30.03 µM",52.69%
O=C(Nc1ccccc1)C1CN(Cc2ccco2)CC12CCOCC2.O=C(O)C(F)(F)F (configuration not stated),Percent Effect,"30.3 µM, […]",14.17%
Cc1nccn1C1CCCN(C(=O)CCNc2ncccn2)C1 (configuration not stated),Percent Effect,30 µM,-4.975%
COc1ncccc1CN1CCc2[nH]nc(C(=O)N(C)C)c2C1,Percent Effect,"30.3 µM, […]",13.46%
FC(F)(F)c1nc(NC2CCCCC2)c2ccccc2n1,Percent Effect,"30.3 µM, […]",22.7%
FC(F)(F)c1nc(NC2CCc3ncnn3C2)c2ccccc2n1 (configuration not stated),Percent Effect,"30.3 µM, […]",-21.34%
FC(F)(F)c1nc(NC2CCCC2)c2ccccc2n1,Percent Effect,"30 µM, 30.03 µM",52.6%
COc1ccc(NC(=O)CCc2c(C)nc3cc(O)nn3c2C)cn1,Percent Effect,"30 µM, 30.03 µM",19.21%
CCC(CC)C(=O)N1CCN(Cc2nc3ccccc3c(=O)[nH]2)CC1,Percent Effect,"30.3 µM, […]",0.3817%
c1ccc(-c2cccc(N3CCC(NCCc4cscn4)CC3)c2)cc1,Percent Effect,"30.3 µM, […]",97.96%
CN(Cc1cnn(C)c1)C1CCN(c2cccc(-c3cscn3)c2)CC1,Percent Effect,"30.3 µM, […]",12%
O=C1CCCN1c1cccc(N2CCC(NCCc3cscn3)CC2)c1,Percent Effect,"30.3 µM, […]",16.35%
CC(C)CC(C)NC1CCN(c2cccc(-c3cscn3)c2)CC1 (configuration not stated),Percent Effect,"30.3 µM, […]",17.78%
CN(C)CCCN(C)C1CCN(c2cccc(-c3cscn3)c2)CC1,Percent Effect,"30.3 µM, […]",61.93%
CN(Cc1nccs1)C1CCN(c2cccc(-c3cscn3)c2)CC1,Percent Effect,"30.3 µM, […]",8.314%
Cc1cc(CN(C)C2CCN(c3cccc(-c4cscn4)c3)CC2)on1,Percent Effect,"30.3 µM, […]",19.61%
c1cc(-c2cscn2)cc(N2CCC(NCCc3cccs3)CC2)c1,Percent Effect,"30.3 µM, […]",68.46%
CN(Cc1ccon1)C1CCN(c2cccc(-c3cscn3)c2)CC1,Percent Effect,"30.3 µM, […]",-3.333%
CC1CN(C(=O)c2cccc(OCc3cscn3)c2)CCO1 (configuration not stated),Percent Effect,30 µM,15.03%
CNC(=O)CN([C@H]1C[C@H]2CCOC[C@H]2C1)S(=O)(=O)c1ccccc1,Percent Effect,"30.3 µM, […]",-15.54%
O=c1oc(-c2cccs2)nn1CC1(O)CCCCC1,Percent Effect,"30.3 µM, […]",-0.7487%
COc1cccc2c1OCC(NCCCOc1cccnc1)C2 (configuration not stated),Percent Effect,"30.3 µM, […]",0.7744%
O=C(O)C(F)(F)F.c1ncn(Cc2cn3c(n2)CN(CC2CCCC2)CC3)n1,Percent Effect,"30.3 µM, […]",-12.84%
CC(NCC1(N(C)C)CCOCC1)c1ccc(SC(F)F)cc1 (configuration not stated),Percent Effect,"30.3 µM, […]",43.5%
CCc1ccc(C(=O)N2CC(C(=O)NC(C)C)C3(CCOCC3)C2)cc1 (configuration not stated),Percent Effect,"30.3 µM, […]",20.17%
CN(C)C(=O)c1cnc2n1CCN(Cc1ccsc1)C2.O=C(O)C(F)(F)F,Percent Effect,"30.3 µM, […]",24.8%
Cc1ccc(C(=O)OC(C)Cn2cccn2)c(=O)[nH]1 (configuration not stated),Percent Effect,"30.3 µM, […]",9.557%
Cc1ccc(C(=O)NC(C)Cn2cccn2)c(=O)[nH]1 (configuration not stated),Percent Effect,"30.3 µM, […]",61.08%
Cc1ccc(C(=O)NCC(C)Cn2cccn2)c(=O)[nH]1 (configuration not stated),Percent Effect,"30.3 µM, […]",5.92%
CCC(O)CN1CCN(C(=O)c2ccn(C)c(=O)c2)CC1 (configuration not stated),Percent Effect,30 µM,25.79%
CSCCC(Nc1nc(C)cc(C)n1)C(=O)NC(C)(C)CO (configuration not stated),Percent Effect,"30.3 µM, […]",-4.466%
COC1CCCN(C(=O)Nc2nc(C)n(C)n2)C1 (configuration not stated),Percent Effect,"30 µM, 30.03 µM",27.05%
O=C(NCCCN1CCc2ccccc2C1)c1cccnc1O,Percent Effect,"30 µM, 30.03 µM",26.46%
O=C(c1ccoc1)N(Cc1ccccn1)C1CC1,Percent Effect,"30.3 µM, […]",-9.366%
O=C(c1ccoc1)N(Cc1ccncc1)C1CC1,Percent Effect,"30.3 µM, […]",53.31%
O=C(c1ccoc1)N(Cc1cccnc1)C1CC1,Percent Effect,"30.3 µM, […]",22.13%
CSc1ccc(-c2nc(CN3CCC(NC(C)=O)CC3)c(C)o2)cc1,Percent Effect,"30.3 µM, […]",13.21%
CSc1ccc(-c2nc(CN3C[C@@H](C)NC[C@@H]3C)c(C)o2)cc1,Percent Effect,"30.3 µM, […]",42.57%
CSc1ccc(-c2nc(CN3CCC(CN)C3)c(C)o2)cc1 (configuration not stated),Percent Effect,"30.3 µM, […]",98.64%
CNC(=O)C1CCN(Cc2nc(-c3ccc(SC)cc3)oc2C)C1 (configuration not stated),Percent Effect,"30.3 µM, […]",7.886%
CSc1ccc(-c2nc(CN3CCC(C(N)=O)CC3)c(C)o2)cc1,Percent Effect,"30.3 µM, […]",-4.149%
CSc1ccc(-c2nc(CN3CCNCC3C)c(C)o2)cc1 (configuration not stated),Percent Effect,"30.3 µM, […]",81.77%
CNS(=O)(=O)c1cc(C(=O)NC2COc3ccccc3C2)ccc1OC (configuration not stated),Percent Effect,"30.3 µM, […]",-9.324%
CN(C)C(=O)c1cccc(CCNc2ccccc2S(C)(=O)=O)c1,Percent Effect,"30.3 µM, […]",7.886%
CN(Cc1cn(C2CCNCC2)nn1)CC1CCCO1 (configuration not stated),Percent Effect,"30.3 µM, […]",7.398%
CCN(Cc1cn(CC2CCNCC2)nn1)CC1CCCO1 (configuration not stated),Percent Effect,"30.3 µM, […]",62.19%
CN(Cc1cn(CC2CCNCC2)nn1)CC1CCCCO1 (configuration not stated),Percent Effect,"30.3 µM, […]",-23.25%
Cc1ccccc1-n1cc(-c2ccnc(N3CCCC(CN)C3)n2)cn1 (configuration not stated),Percent Effect,"30.3 µM, […]",67.45%
Cc1ccccc1-n1cc(-c2ccnc(N3CCCC(O)C3)n2)cn1 (configuration not stated),Percent Effect,"30.3 µM, […]",16.96%
COC[C@H]1CCCN1c1nccc(-c2cnn(-c3ccccc3C)c2)n1,Percent Effect,"30.3 µM, […]",41.43%
COc1ccccc1N1CCN(Cc2nccc(OC)c2OC)CC1=O,Percent Effect,"30.3 µM, […]",-10.47%
CN(Cc1ccc2c(c1)OCO2)C(=O)c1ccc(C2CCCO2)s1 (configuration not stated),Percent Effect,"30.3 µM, […]",-16.35%
CC1CCCN(CCCNC(=O)Cc2csc(-c3ccoc3)n2)C1 (configuration not stated),Percent Effect,"30.3 µM, […]",9.746%
O=C(CCNc1ncccn1)NCc1ccc(Br)s1,Percent Effect,"30.3 µM, […]",14.9%
Cc1nn(C)c(C)c1CN(C)c1nc(C2CC2)nc2c(C)nn(C)c12,Percent Effect,"30.3 µM, […]",-21.06%
Cc1nn(C)c2c(N(C)Cc3cccs3)nc(C3CC3)nc12,Percent Effect,"30.3 µM, […]",56.51%
Cc1nn(C)c2c(N(C)Cc3ccco3)nc(C3CC3)nc12,Percent Effect,"30.3 µM, […]",10.49%
CN1CCOC(CNCCOc2cccc(C#N)c2)C1 (configuration not stated),Percent Effect,"30.3 µM, […]",25.34%
Cn1cccc1C(=O)NCc1cn2c(n1)CN(CC1CCOC1)CC2 (configuration not stated),Percent Effect,"30.3 µM, […]",22.42%
